From PubChem BioAssay
B2AR arrestin ag: agonists recruiting beta-arrestin to human beta2-adrenergic receptor | Potency, µM (doses to about 46.1 µM), actives largely listed as activators | AID 1347077 | 44,000 tested, under 10 active | P07550 | HTLA Tango cells, beta-arrestin recruitment, luciferase luminescence, 18 h
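Tango cells (recombinant beta2-AR, beta-arrestin, tTA-driven luciferase), 1500/well in DMEM 1% FBS, treated 18 h at 37 °C with compounds up to 46 µM; luciferin mix added, luminescence read after 15 min; %activity curves fitted and curve-classed.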
TSG101-PTAP inh: blocks PTAP binding to human TSG101, validation; Fluorescence polarization, FITC-PTAP peptide/Tsg101, 20 min; Potency, µM (doses to about 115 µM), usual class: inhibitors; Q99816; AID 1347069; 44,000 tested, under 10 active
Target sequence (Q99816 whole entry, looked up): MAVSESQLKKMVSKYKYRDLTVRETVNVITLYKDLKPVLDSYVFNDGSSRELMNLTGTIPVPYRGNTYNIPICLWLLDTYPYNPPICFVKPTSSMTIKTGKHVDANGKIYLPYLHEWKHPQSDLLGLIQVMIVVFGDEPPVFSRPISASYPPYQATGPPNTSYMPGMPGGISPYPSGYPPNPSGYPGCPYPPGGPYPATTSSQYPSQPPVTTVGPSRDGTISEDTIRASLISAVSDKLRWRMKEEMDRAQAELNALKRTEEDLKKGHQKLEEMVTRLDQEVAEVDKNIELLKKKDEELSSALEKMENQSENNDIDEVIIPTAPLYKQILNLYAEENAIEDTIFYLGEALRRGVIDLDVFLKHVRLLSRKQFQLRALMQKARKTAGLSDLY
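Steps: Tsg101 binding domain (10 uM final) in HEPES pH 7.5/NaCl/Tween 20/EDTA/TCEP; add compound; add FITC-PTAP peptide (50 nM final); incubate 20 min r.t.; read polarization.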
NTMT1 inhibitor: NTMT1 methyltransferase inhibition; Q9BV86; NTMT1 MTase-Glo SAH luminescence, purified enzyme; 2.5% of 59,000 active; AID 1645870; Potency, µM (top dose mostly 114 µM), hits mostly inhibitors; further: nearly all actives have a fitted effect of over 65% in size
Target sequence (Q9BV86 whole entry, looked up): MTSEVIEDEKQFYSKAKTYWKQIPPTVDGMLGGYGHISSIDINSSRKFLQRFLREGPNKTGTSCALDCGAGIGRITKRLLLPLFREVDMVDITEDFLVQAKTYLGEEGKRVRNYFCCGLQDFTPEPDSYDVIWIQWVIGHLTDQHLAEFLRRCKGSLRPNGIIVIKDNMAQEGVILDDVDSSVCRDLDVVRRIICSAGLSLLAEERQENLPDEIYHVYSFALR
GALC G270D up: galactocerebrosidase G270D activity enhancement, cell-based; 0.1% of 45,000 active; P54803; Potency, µM (top dose mostly 57.5 µM), actives largely listed as activators; AID 1159614; 145M-Twi-hGALC-G270D cells (Twitcher mouse brain line with human GALC G270D), HMU-beta-Gal fluorescence, 48 h; further: nearly all actives have a fitted effect of over 65% in size
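Fluorescence readout: HMU-β-gal cleavage by mutant GALC (0.1 mM final, citrate/phosphate pH 5.2 with 1 mg/mL taurocholate), stopped with carbonate/bicarbonate plus Triton X-100. Cells: murine Twitcher 145M-Twi expressing human G270D GALC; qHTS for activators.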
GALK inhibitor: inhibitors of human galactokinase (GALK) | P51570 | recombinant GALK, Kinase-Glo ATP luminescence, 1 h | Potency, µM (top dose mostly 57.5 µM), hits mostly inhibitors | 44,000 tested, under 10 active | AID 1347072
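Compounds were pinned into ATP buffer, then GALK-galactose mix was added (final 5 nM enzyme, 35 uM ATP, 100 uM galactose, pH 8.0). After 1 h at room temperature, Kinase-Glo Plus was added and luminescence read.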
GPR32 ag: activates human resolvin D1 receptor GPR32; O75388; CHO-K1 GPR32 beta-arrestin PathHunter luminescence, 90 min; zero percent set by DMSO-only wells; activation, % at 76.9 µM; 2.5% of 48,000 active; AID 1346428;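 active means activation of at least 60% and not above a set upper limit, about 1 call in 100 departs from these limits; inconclusive means activation of 40% to 60%, or above that upper limit; inactive means activation under 40%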
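Agonism was scored as beta-arrestin recruitment to ProLink-fused GPR32 in stably transfected CHO-K1 cells, giving a chemiluminescent beta-Gal signal; compounds were incubated 90 min at 37 °C.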
Hits are given with their value; 0 = inactive; ? = inconclusive; - = no result given; ! = not confirmed by another sample; [ ] = dose if it differs, or a comment. A selection: hits, their analogues and other compounds. The true share with any hit is near 3.6%. Unless noted, the call rests on the fitted dose curve; in most records, active means well fitted curve in the direction sought with a large enough effect; inconclusive means small, poorly fitted or top-dose-only effect, or another doubt; inactive means no such curve, though single readings can be large; an effect the other way counts as inactive or inconclusive.

SMILES	B2AR arrestin ag	TSG101-PTAP inh	NTMT1 inhibitor	GALC G270D up	GALK inhibitor	GPR32 ag
CCc1cccc(NS(=O)(=O)c2ccc(-n3cccn3)cc2)c1	0	0	0	0	0	85.9
CC(C)NC(=O)C1CCC(n2c(NC(=O)c3ccc(F)cc3)nc3ccc(CN4CCC(C(C)(C)O)CC4)cc32)CC1 (stereo not drawn)	-	-	0	-	-	-
C=C1CC/C=C(/C(=O)O)CCC2C1CC2(C)C (stereo not drawn)	-	-	0	-	-	-
CCC[C@@H]1C[C@@H](C(=O)N[C@H](C(C)Cl)[C@H]2O[C@H](SC)[C@H](O)[C@@H](O)[C@H]2O)N(C)C1 (stereo partly drawn)	-	-	0	-	-	-
CC(=O)Nc1ccc(NC(=O)c2cnn3c(C)cc(C)nc23)cc1	-	-	0	-	-	-
Fc1ccc(-n2ncc3c(NC4CCCCCC4)ncnc32)cc1	0	0	0	0	0	80
OCc1cnc(SCc2ccccc2F)n1Cc1ccc(F)cc1	0	0	0	0	0	94
Cc1cccc(NC(=O)CSc2nc(-c3cccs3)nc3cc(=O)[nH]n23)c1	0	0	-	-	0	0
O=C(Cc1ccc(Cl)c(Cl)c1)Nc1ccc(S(=O)(=O)Nc2cncnc2)cc1	-	-	0	-	-	-
CONC(=O)Nc1ccc(-c2sc3c(c2CN(C)C)c(=O)n(-c2ccc(OC)nn2)c(=O)n3Cc2c(F)cccc2F)cc1	-	-	0	-	-	-
CC[C@H]1OC(=O)[C@H](C)[C@@H](OC2C[C@@](C)(OC)[C@@H](O)[C@H](C)O2)[C@H](C)[C@@H](OC2O[C@H](C)C[C@H](NC)[C@H]2O)[C@](C)(O)C[C@@H](C)CN(C)[C@H](C)[C@@H](O)[C@]1(C)O (stereo partly drawn)	-	-	0	-	-	-
CS(=O)(=O)N(CC(=O)Nc1ccc(Br)cc1)c1ccccc1Br	0	0	0	0	0	61
CNC(=O)CN1CCC(Oc2cc3c(Nc4cccc(Cl)c4F)ncnc3cc2OC)CC1	-	-	35µM	-	-	-
CCc1ccccc1NC(=O)CCCN1C(=O)COc2ccc(C)cc21	0	0	0	0	0	0
COc1cc(/C=C/C(=O)OC[C@H]2O[C@@H](OC3CC(C)=C(C(=O)O)C(C)(C)C3)[C@H](O)[C@@H](O)[C@@H]2O)cc(OC)c1O (stereo partly drawn)	-	-	0	-	-	-
COc1ccccc1CNC(=O)Cn1c(=O)oc2cc(S(=O)(=O)N3CCC(C)CC3)ccc21	0	0	0	0	0	78
O=C(Nc1ccc(Cl)c(C(F)(F)F)c1)C1CCN(S(=O)(=O)c2cccc3nonc23)CC1	0	0	0	0	0	79.0
CCC1=C[C@@H]2CN(C1)Cc1c([nH]c3ccccc13)[C@@](C(=O)OC)(c1cc3c(cc1OC)N(C)[C@@H]1[C@@](O)(C(=O)OC)[C@H](OC(C)=O)[C@]4(CC)C=CCN5CC[C@]31[C@@H]54)C2	-	-	17µM	-	-	-
Cc1ccc(-n2ncc3c(NCCc4ccccc4)ncnc32)cc1C	0	0	0	0	0	0
Cc1ccc(CNC(=O)Cn2cc(C(=O)c3ccc(F)cc3)c(=O)c3ccc(C)nc32)cc1	0	0	0	0	0	0
Cc1ccc(C(=O)Nc2cc3cc(Cl)ccc3oc2=O)cc1	0	0	0	0	0	62
Cc1ccc(C2N=C(Nc3nc4ccccc4o3)NC3=C2C(=O)CCC3)cc1 (stereo not drawn)	-	-	0	-	-	-
CCOc1ccc(NC(=O)c2ccc3c(c2)CCN3S(=O)(=O)CC)cc1	0	0	0	0	0	67
CNCc1ccc(-c2[nH]c3cc(F)cc4c3c2CCNC4=O)cc1	-	-	6.3µM!	-	-	-
COc1cc(OC)c(NC(=O)Nc2ccccc2OCc2cc(=O)n3cc(C)ccc3n2)cc1Cl	0	0	0	0	0	0
SMILES	B2AR arrestin ag	TSG101-PTAP inh	NTMT1 inhibitor	GALC G270D up	GALK inhibitor	GPR32 ag
O=C(Nc1ccc(S(=O)(=O)Nc2nccs2)cc1)c1cccc2ccccc12	-	-	0	-	-	-
O=S(=O)(O)c1cc(I)c(O)c2ncccc12	-	-	?	0	-	105
COC(=O)c1ccccc1NC(=O)CSc1nc(-c2ccccc2)cc(C(F)(F)F)n1	0	0	0	10µM	0	0
CCC1CCc2nc3sc(C(=O)Nc4ccc(C)cc4C)c(N)c3cc2C1 (stereo not drawn)	0	0	0	0	0	69
Fc1ccccc1Cc1cn2cc(-c3ccc(Cl)cc3)nc2s1	0	0	0	0	0	68.2
CCC(=O)O[C@H]1C(C)(C)[C@H]([C@@H](O)C(=O)OC)[C@]2(C)C(=O)[C@@]1(O)[C@H]1O[C@]13C1CC(=O)O[C@@H](c4ccoc4)[C@]1(C)CCC32 (stereo partly drawn)	-	-	0[12.6 µM]	-	-	-
CC(C)c1ccc(CC(=O)N2CCC[C@@H](c3cccc(OC(C)(C)C(=O)O)c3)C2)cc1	-	-	0	-	-	-
Nc1cccc(OCCn2c(CCNC(=O)C3CCCCC3)nc3ccccc32)c1	-	-	0	-	-	-
CN1CCN(CCCNc2ncc(Cl)c(-c3cc4c(C(=O)NC5CC5)cccc4s3)n2)CC1	-	-	79µM	-	-	-
Cc1cc(C)c(NC(=O)c2sc3nc(C)cc(C)c3c2N)c(C)c1	0	0	0	0	?	0
CN(C)CCCNc1cc(N2CCN(C3CCCCC3)CC2)c2noc3c2c1C(=O)c1ccccc1-3	0	0	11.2µM	0	0	0
O=C(NCC1CCCO1)c1c[nH]c2ccc(S(=O)(=O)Nc3ccc(F)cc3F)cc2c1=O (stereo not drawn)	0	0	0	0	0	0
CCCCCC(=O)Nc1ccc(NC(=O)c2cc3ccccc3o2)c(OC)c1	0	0	0	0	0	121
Cn1nnnc1Sc1ncnc2scc(-c3ccc4c(c3)OCO4)c12	-	-	89.1µM	-	-	-
Cc1nc(-c2ccc(F)cc2)sc1CCNC(=O)c1ccccc1	0	0	?	0	0	62
Cc1ccc2nc(NS(=O)(=O)c3ccc(Cl)cc3)c(Nc3ccc(C(=O)O)cc3)nc2c1	0	0	0	0	0	83.2
O=C(O)c1ccc(O)c2ncc(N3CCCC3)cc12	-	-	0	-	-	-
CCOc1ccc(/C=C(\C#N)C(=O)Nc2sc3c(c2C(=O)OC)C(C(=O)OC)CC3)cc1OC (stereo not drawn)	0	0	10µM	0	0	0
O=S(=O)(NCc1ccc(Cl)cc1)c1ccc2[nH]c3c(c2c1)CCCC3	0	0	?	0	0	77
COc1cc2nc(N3CCN(C(=O)C4COc5ccccc5O4)CC3)nc(N)c2cc1OC (stereo not drawn)	-	-	?	0	-	108.5!
O=S(=O)(NCc1ccccc1)c1ccc2[nH]c3c(c2c1)CCCCC3	0	0	0	0	0	0
O=S(=O)(Nc1ccc2nc(-c3ccc(F)cc3)oc2c1)c1ccccc1	0	0	0	0	0	?
